From PubChem BioAssay AID1159580 (chemical genetic matrix, 2015)
The whole screen tested about 5,500 compounds, of which about 2,000 (36%) were called active. Roughly 18% stayed inconclusive and do not appear here. No stated cut-off is given here; in the data, active means normalized growth mostly below about 0.91 (no sharp cut-off); inconclusive means no clear call, values can overlap the other calls; inactive means mostly above about 0.92. The list shows a part of the results.

Experiment: chemical genetic growth profiling, strain panel (AID 1159580);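 further: tested at 20 µM; growth read once vehicle control cultures reached saturation at 30 °C; 1 = growth at the plate median or of vehicle wells; lower values mean less growth of the strain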
Conditions: S. cerevisiae deletion strains, growth OD
[1] = locus YAL040C, strain CLN3, active compounds read low
[2] = locus YCL061C, strain MRC1 (second series), active compounds read low
[3] = locus YDR363W, strain ESC2, active compounds read low
[4] = locus YER002W, strain NOP16, active compounds read low
[5] = locus YGR229C, strain SMI1, active compounds read low
[6] = locus YJR075W, strain HOC1, active compounds read low
[7] = locus YMR307W, strain GAS1, active compounds read low
[8] = locus YNL153C, strain GIM3, active compounds read low
[9] = locus YNL175C, strain NOP13, active compounds read low
[10] = locus YNL197C, strain WHI3, active compounds read low
[11] = locus YNL224C, strain SQS1, active compounds read low
[12] = locus YNL322C, strain KRE1, active compounds read low
[13] = locus YOR083W, strain WHI5 (second series), active compounds read low
[14] = locus YPL055C, strain LGE1, active compounds read low

Measured: normalized growth

CN1CCN(CC/C=C2/c3ccccc3Sc3ccc(S(=O)(=O)N(C)C)cc32)CC1
inactive: [1] 0.997 | [2] 1 | [3] 0.983 | [4] 1.03 | [5] 0.99 | [6] 0.993 | [7] 0.999 | [8] 1.02 | [9] 1.03 | [10] 1.02 | [11] 1.04 | [12] 0.967 | [13] 1.05 | [14] 0.989

CN(C)S(=O)(=O)c1ccc2c(c1)/C(=C/c1cc3c([nH]1)CCCC3)C(=O)N2
inactive: [1] 1.07 | [2] 0.995 | [3] 0.983 | [4] 0.983 | [5] 0.972 | [6] 1.01 | [7] 0.996 | locus YNL128W, strain TEP1, active compounds read low 0.982 | [8] 0.977 | [9] 0.976 | [10] 0.995 | [11] 0.983 | [12] 0.983 | [13] 1 | [14] 0.985
